# Data: PubChem BioAssay (NCATS)
# Records with an inconclusive call do not appear. Unmarked numbers belong to inactive results. The source made the active and inactive calls. Unless noted, calls follow the shape of the dose curve; as a rule, active = well fitted inhibition curve with a large enough effect; inconclusive = small, poorly fitted or top-dose-only effect; inactive = no such curve, though single readings can be large or run the other way.
# Test: qHTS Assay for Identification of Small Molecule Agonists for Hypoxia Response Element Signaling Pathway (AID 914; active = well fitted activation curve with a large enough effect in the signal ratio, with a control signal flat, not every such curve was filed as active; the % refers to the signal ratio; also: potency is read from the fitted curve at half-maximal effect; as to activation: % of control where 0% means no effect)
# Conditions: ME-180 (cervical carcinoma) HRE-bla reporter, beta-lactamase ratio, CoCl2, 17 h; activation: stronger effect = higher value
# Summary of the method: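 Reporter activity (beta-lactamase, CCF4 460nm/530nm ratio) in HRE-bla ME-180 cells is recorded after 17 h compound exposure with EC50 CoCl2 at 37 degrees Celsius. AC50 values come from titration data.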
Compound,Potency,activation [%]
COc1ccc(-n2c(=O)c(-c3cc(F)cc(F)c3)nc3cnc(N4CCNCC4)nc32)cc1,3.16 µM (active),
COc1ccc(Oc2ncc3nc(-c4cccs4)c(=O)n(Cc4cccs4)c3n2)cc1,3.16 µM (active),
O=c1c(-c2cccs2)nc2cnc(Oc3cccc(Cl)c3)nc2n1C[C@H]1CCCO1,3.16 µM (active),
CN(C)c1ncc2nc(-c3ccccc3)c(=O)n(C3CC3)c2n1,3.16 µM (active),
COc1ncc2nc(CCc3ccccc3)c(=O)n(CCC#N)c2n1,,-14.7
CCNc1ncc2nc(-c3cc(F)cc(F)c3)c(=O)n(-c3ccc(OC)cc3)c2n1,0.398 µM (active),
CCNc1ncc2nc(-c3cc(F)cc(F)c3)c(=O)n(-c3ccccc3)c2n1,2.51 µM (active),
CCNc1ncc2nc(-c3ccccc3)c(=O)n(CCc3ccccc3)c2n1,1.58 µM (active),
COCCn1c(=O)c(-c2cccs2)nc2cnc(Oc3cccc(Cl)c3)nc21,3.16 µM (active),

# Test: Primary qHTS for small molecule stabilizers of the endoplasmic reticulum resident proteome: Secreted ER Calcium Modulated Protein (SERCaMP) assay (AID 1508630); also: % is scaled to controls: 0 for no effect and ±100 for the full control effect
# Conditions: SH-SY5Y GLuc-SERCaMP (Gaussia luciferase released on ER calcium loss) secretion, thapsigargin, luminescence; series mostly up to 38.4 µM; activity change, negative = inhibition: at the top concentration
# Summary of the method: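 The SH-SY5Y reporter protocol was run at 3 concentrations up to 38.3 uM (primary) or 11 concentrations (follow-up): 16 h compound, 100 nM thapsigargin for 4 h, then extracellular luciferase luminescence.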
row,Compound,"activity change, negative = inhibition [%]"
1,O=C(c1cnccn1)N1CCC2(CCCN(c3ncccn3)C2)CC1,25.9
2,COCCNc1nc(-c2ccccc2C(F)(F)F)nc2ccccc12,-20.6
3,COc1ccc(-n2c(=O)c(-c3cc(F)cc(F)c3)nc3cnc(N4CCNCC4)nc32)cc1,125
4,COc1ccc(NC(=O)N2CC3(CCN(C(=O)c4cccc(F)c4)CC3)C2)cc1,3.98
5,COc1ccc(NC(=O)N2CCCC3(CCN(C(=O)c4cccc(F)c4)CC3)C2)cc1,3.62
6,Oc1cc2c(c(Cl)c1O)CCNC[C@H]2c1ccccc1,-8.9
7,COc1ccc(Oc2ncc3nc(-c4cccs4)c(=O)n(Cc4cccs4)c3n2)cc1,8.15
8,O=c1c(-c2cccs2)nc2cnc(Oc3cccc(Cl)c3)nc2n1C[C@H]1CCCO1,-9.7
9,c1ccc(-c2ccc(N3CCCC4(CCNCC4)C3)cc2)cc1,286
10,COc1cccc(Nc2ncc3nc(-c4ccc(F)cc4)c(=O)n(C[C@H]4CCCO4)c3n2)c1,6.52
11,CC(C)NC(=O)N1CC[C@@]2(CCCN(C(=O)c3ccco3)C2)C1,27.7
12,O=c1c(-c2ccc(Cl)cc2)nc2cnc(N3CCOCC3)nc2n1C1CC1,-23.6
13,CN(C)c1ncc2nc(-c3ccccc3)c(=O)n(C3CC3)c2n1,-17.6
14,O=c1c(-c2ccc(Cl)cc2)nc2cncnc2n1Cc1ccc(F)cc1,-25.1
15,O=C(c1cnccn1)N1CCC2(CC1)CN(Cc1cc(C(F)(F)F)cc(C(F)(F)F)c1)C2,40.4
16,COc1cccc(Cn2c(=O)c(C)nc3cnc(OCc4ccccc4)nc32)c1,-29.3
17,COc1ccc(C(=O)N2CCC3(CCN(C(=O)Nc4cccc(C#N)c4)CC3)CC2)cc1,-16.1
18,COC(=O)N1CCC2(CCN(C(=O)Nc3cccc(F)c3)CC2)CC1,6.5
19,COc1ncc2nc(CCc3ccccc3)c(=O)n(CCC#N)c2n1,-29.3
20,CCNc1ncc2nc(-c3cc(F)cc(F)c3)c(=O)n(-c3ccc(OC)cc3)c2n1,23

row,Compound,"activity change, negative = inhibition [%]"
1,COc1ccc(Oc2ncc3ncc(=O)n(CCc4ccccc4)c3n2)cc1,11.6
2,O=C(Nc1cccc(F)c1)N1CCCC2(CCN(C(=O)c3cccc(F)c3)CC2)C1,5.29
3,O=C(c1cnccn1)N1CCC2(CCCN(c3ccccn3)C2)CC1,33.7
4,O=S(=O)(c1ccccc1)N1CCC2(CCCN(Cc3cc(C(F)(F)F)cc(C(F)(F)F)c3)C2)CC1,-3.69
5,O=C(Oc1ccccc1)N1CCC2(CCCN(c3ncccn3)C2)CC1,-14
6,COc1cccc(Cn2c(=O)c(CCc3ccccc3)nc3cnc(OC)nc32)c1,-21.1
7,CCNc1ncc2nc(-c3cc(F)cc(F)c3)c(=O)n(-c3ccccc3)c2n1,11.8
8,CCNc1ncc2nc(-c3ccccc3)c(=O)n(CCc3ccccc3)c2n1,31.4
9,COc1ccc(Oc2ncc3nc(-c4ccccc4)c(=O)n(Cc4cccs4)c3n2)cc1,-16.3
10,O=c1c(-c2cccs2)nc2cncnc2n1C1CC1,13.5
11,COc1ccccc1-c1nc(N(C)Cc2ccco2)c2ccccc2n1,-29.3
12,COCCn1c(=O)c(-c2cccs2)nc2cnc(Oc3cccc(Cl)c3)nc21,-22.8
13,COc1ccccc1CNc1nc(-c2ccc(N(C)C)cc2)nc2ccccc12,79.7
14,CCNc1ncc2nc(-c3cccc(C#N)c3)c(=O)n(C)c2n1,-7.49
15,COc1ccc(NC(=O)N2CCC3(CC2)CCN(C(=O)c2cccc(F)c2)CC3)cc1,-2.9
16,O=c1c(-c2ccc(Cl)cc2)nc2cnc(N3CCNCC3)nc2n1Cc1ccc(F)cc1,194
17,COc1ncc2nc(-c3ccc(Cl)cc3)c(=O)n(CCc3ccccc3)c2n1,-5.75
18,O=C(c1cccc(F)c1)N1CCC2(CC1)CCN(c1ccc(-c3ccccc3)cc1)CC2,5.11
19,O=c1cnc2cnc(Nc3ccccc3)nc2n1C[C@H]1CCCO1,119
